High-throughput results (PubChem)
An excerpt weighted towards active compounds, which were near 2.1% of everything screened.
ADAM10 inh: inhibits human ADAM10; AID 720582; inhibition, % at 7 µM; recombinant ADAM10, EDANS/DABCYL FRET peptide cleavage, 3 h; O14672; 370,000 tested, 0.62% active;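 active = inhibition above a per-campaign cutoff equal to the mean of compounds falling between control-based bounds plus 3 SD, cut at about 20% in these data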;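 also: 0% = DMSO wells while the 100% control is not disclosed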
Target sequence (O14672 214-748 limits assumed): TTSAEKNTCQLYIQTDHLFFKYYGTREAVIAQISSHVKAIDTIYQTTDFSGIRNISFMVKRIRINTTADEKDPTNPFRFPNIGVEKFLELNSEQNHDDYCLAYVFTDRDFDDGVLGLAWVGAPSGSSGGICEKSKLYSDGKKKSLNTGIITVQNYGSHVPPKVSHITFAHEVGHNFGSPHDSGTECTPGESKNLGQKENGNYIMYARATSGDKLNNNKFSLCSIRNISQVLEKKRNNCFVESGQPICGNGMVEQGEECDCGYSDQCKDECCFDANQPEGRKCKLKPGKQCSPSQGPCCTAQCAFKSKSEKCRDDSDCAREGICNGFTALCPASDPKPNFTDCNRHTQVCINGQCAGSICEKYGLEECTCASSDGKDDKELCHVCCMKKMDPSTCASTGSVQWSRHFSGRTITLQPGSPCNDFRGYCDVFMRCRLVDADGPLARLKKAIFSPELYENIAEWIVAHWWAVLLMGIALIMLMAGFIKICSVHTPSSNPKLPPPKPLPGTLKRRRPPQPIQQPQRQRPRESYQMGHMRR
Rce1 inhib: yeast Ras-converting enzyme inhibition | AID 2563 | yeast membranes, quenched prenylated peptide cleavage fluorescence | calls only | 290,000 tested, 0.27% active;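 active = fall in fluorescence gain of 50% or more versus controls, with final raw signal at or below 3038400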;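 also: plate controls were neutral control wells for no effect and wells lacking membranes for full effect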
PLC-gamma1 inh: PLC-gamma1 (human) inhibition, primary screen. P19174. purified PLC-gamma1, fluorogenic substrate, fluorescence. inhibition, % at 12.2 µM. 370,000 tested, 0.84% active; in the data active = inhibition above about 9.5%
PLC-beta3 inh: blocks human PLC-beta3 enzyme activity | Q01970 | Purified PLC-beta3, fluorogenic substrate, fluorescence | inhibition, % at 12.2 µM | 370,000 tested, 0.18% active | AID 720704; in the data active = inhibition above about 11%;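 also: 0% = median of compound wells on plate and 100% = full blocker control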
ADAM17 inh: inhibitors of human ADAM17. P78536. recombinant ADAM17, EDANS/DABCYL FRET peptide cleavage. inhibition, % at 6.95 µM. 370,000 tested, 0.83% active. AID 720648;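 active = inhibition above the mean of compounds lying between control limits plus 3 SD, set per campaign, cut at about 8.5% in these data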;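 also: 0% = DMSO-only wells as the low control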
ADAM10 ctr: counter-screen for ADAM17 exosite inhibitors: inhibitors of human ADAM10; shares compounds with ADAM17 inh; recombinant ADAM10, EDANS/DABCYL FRET peptide cleavage, 3 h; inhibition, % at 6.95 µM; 2,900 tested, 47% active; AID 743256;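 active = mean inhibition over the triplicate runs exceeds the activity threshold set in the earlier primary screen, cut at about 20% in these data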;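 also: 0% = DMSO wells and 100% = marimastat wells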
ADAM17 confirm: confirmation of inhibitors of human ADAM17. 2,900 tested, 65% active. inhibition, % at 6.95 µM. recombinant ADAM17, EDANS/DABCYL QFRET peptide cleavage. shares compounds with ADAM17 inh;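 active = mean inhibition across replicates above the hit cutoff set in the primary screen, cut at about 8.5% in these data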;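 also: 0% = DMSO wells and 100% = marimastat wells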
* hit, by the source's call; i = inactive; . = no result shown.

SMILES	ADAM10 inh	Rce1 inhib	PLC-gamma1 inh	PLC-beta3 inh	ADAM17 inh	ADAM10 ctr	ADAM17 confirm
CC1(C)Cc2c(c(=S)nc(-c3ccccc3)n2CCN2CCOCC2)CO1	2	i	4	-5	8.7*	3	6
COc1ccccc1NS(=O)(=O)c1ccc(C)c(NC(=O)c2ccc(S(=O)(=O)N3CCCCCC3)cc2)c1	19	i	1	1	12*	36*	18*
CC(C)C[C@@H](CN1CCC[C@H]1CN1C(=O)C(=O)NC[C@@H]1Cc1ccc(O)cc1)N1C[C@H](Cc2ccc(O)cc2)N(CC2CCCCC2)C(=O)C1=O	-4	.	-1	-2	0	.	.
COc1ccccc1N=C1SCC(=O)N1Cc1ccco1	-2	i	7	2	8.9*	5	4
COC(=O)C1CCN(c2ccc([N+](=O)[O-])cc2)CC1	4	i	4	-2	10*	5	8
CC(C)n1cc(NC(=O)C2CC(c3cccc(Br)c3)=NO2)cn1 (stereo unspecified)	13	i	0	-10	9.0*	-5	-3
CCN1C(=O)[C@H]2[C@@H](c3ccc(-c4ccc(C(C)=O)cc4)cc3)N3CCC[C@@]3(C(=O)OC)[C@H]2C1=O	16	i	-2	-3	9.7*	-9	0
COc1ccccc1NC(=O)c1ccc(S(=O)(=O)N(C)c2ccccc2)cc1	1	.	-3	-5	2	.	.
Clc1ccc(OCCOCCNCc2ccccc2)cc1Cl	-2	i	3	-7	-4	.	.
CCCC(O)(c1ccccc1)C(CN1CCOCC1)c1ccccc1 (stereo unspecified)	-3	i	2	0	-1	.	.
O=C(OCc1cn([C@@H]2C[C@H](c3ccc(Cl)cc3)N(C(=O)C3CCCCC3)C[C@H]2O)nn1)c1ccccc1	-5	.	-1	2	-1	.	.
Cc1ccccc1-c1cc2nc(Oc3ccc4c(c3)OCO4)n(C)c(=O)c2s1	-5	.	2	1	0	.	.
Nc1nc(CSC(=S)N2CCN(c3ccccc3)CC2)nc(Nc2ccccc2)n1	17	i	0	-1	9.2*	24*	16*
Cc1ccc(COc2ccc(Br)cc2/C=N/O)cc1	17	i	-4	-3	8.8*	34*	17*
CCOc1ccc(CCN2C(=S)N([C@@H](Cc3ccccc3)CN3CCC[C@@H]3CN3C(=S)NC[C@@H]3Cc3ccc(O)cc3)C[C@@H]2CC(C)C)cc1	15	.	7	1	2	.	.
CC(C)C[C@@H](CN1CCC[C@H]1CN1C(=O)C(=O)NC[C@@H]1Cc1ccccc1)N1C[C@H](Cc2ccc(O)cc2)N(CC2CCCCC2)C(=O)C1=O	9	.	6	10	10*	20*	11*
CCCCOC(=O)c1ccc(N/C(=N\S(=O)(=O)c2ccccc2)c2ccccc2)cc1	18	i	3	1	1	.	.
CCN(CCNC(=O)Nc1ccc(Cl)cc1)c1ccccc1	16	i	7	6	9.8*	37*	19*
O=S1(=O)CCN2C(c3ccc4c(c3)CCCC4)=CSC2=N1	8	i	1	11*	8.7*	24*	12*
Oc1ccc(C[C@H]2CNC(=S)N2CC2CCCN2C[C@H](Cc2ccc(O)cc2)N2C[C@H](Cc3ccccc3)N(CC3CCCCCC3)C2=S)cc1 (stereo partly specified)	14	.	5	3	10.0*	43*	23*
COc1ccc(Cl)cc1-c1noc([C@@H]2O[C@H](CO)[C@@H](O)[C@H]2O)n1	-10	.	3	5	3	.	.
CCCNC(=O)c1cc2cc([N+](=O)[O-])ccc2s1	1	i	1	-2	-1	.	.
O=C1NC2(CCCC2)N=C1c1ccc(Cl)cc1	15	i	3	4	9.6*	12	5
CN(CC(=O)Nc1ccc(S(=O)(=O)N2CCCC2)cc1)Cc1cccc(Cl)c1Cl	14	i	-1	-1	10*	8	8
Cc1ccc(/C(N)=N/OC(=O)CN(C)S(=O)(=O)c2ccc(C)cc2)cc1	9	i	0	-9	0	.	.
SMILES	ADAM10 inh	Rce1 inhib	PLC-gamma1 inh	PLC-beta3 inh	ADAM17 inh	ADAM10 ctr	ADAM17 confirm
Cc1ccc(Cn2nnc3c2-c2ccccc2S(=O)(=O)N(C)C3)cc1	3	.	1	1	-2	.	.
COCCNC(=O)C1(C)CCCN(C(=O)c2ccc3c(c2)CCO3)C1 (stereo unspecified)	-5	.	1	2	-4	.	.
CC(=O)Oc1ccc([N+](=O)[O-])cc1N1C(=O)c2ccccc2C1=O	6	i	12*	12*	9.8*	23*	13*
Nc1ncnc2c1ncn2[C@@H]1O[C@H](C(=O)NCC2CCN(Cc3ccccc3)CC2)[C@@H](O)[C@H]1O	-1	.	7	3	-1	.	.
COc1cc(NC(=O)c2ccc(S(=O)(=O)N(C)c3ccccc3)cc2)cc(OC)c1	15	.	0	0	10*	30*	17*
Cc1ccc(C(=O)NC(=S)/C=C2\N(C)c3ccccc3C2(C)C)cc1	16	i	-32	-42	18*	26*	13*
O=C(Nc1cccnc1)c1cc(-c2cc(Cl)ccc2O)n[nH]1	4	i	3	-1	0	.	.
Cc1cc(C)cc(-n2ncc3c2CCCC3NC(=O)CN2CCCCC2=O)c1 (stereo unspecified)	-1	i	-3	-7	0	.	.
COCCNC(=O)C(c1ccc(C)o1)N(C(=O)Cn1nnc2ccccc21)c1ccccc1 (stereo unspecified)	-10	.	3	-1	-1	.	.
O=C(CSC1=NNC(c2ccccn2)S1)Nc1ccccc1 (stereo unspecified)	2	i	-4	-11	2	.	.
CC1(C(=O)NS(=O)(=O)c2ccccc2C(F)(F)F)CCN1C(=O)C1CCCCC1 (stereo unspecified)	-5	.	1	-3	-6	.	.
O=C1OC(c2ccccc2)(c2ccc3cc(O)ccc3c2)c2ccccc21 (stereo unspecified)	19	.	4	0	10*	25*	13*
COC(=O)[C@H](CC(C)C)N1Cc2nnn(Cc3ccc(C)cc3)c2-c2cc(F)ccc2S1(=O)=O	14	.	6	0	10*	18	14*
COc1c(C)cccc1C(=O)Nc1cc(-c2nn3c(C)nnc3s2)ccc1C	-6	i	-1	-3	-1	.	.
O=C(Oc1ccc(/C=N/NC(=O)c2ccccc2F)cc1)c1ccccc1	-2	i	5	-2	-5	.	.
CCOc1ccc(CCN2C(=S)N([C@@H](Cc3ccc(O)cc3)CN3CCCC3CN3C(=S)NC[C@@H]3Cc3ccc(O)cc3)C[C@@H]2CC(C)C)cc1 (stereo partly specified)	9	.	3	7	8.9*	26*	16*
Cc1ccc(O)c(Cc2cc(C)cc(Cc3cc(C)ccc3O)c2O)c1	11	.	1	1	9.4*	30*	14*
O=c1cc(CSc2nnc(Nc3ccccc3)s2)nc2sccn12	-13	.	-15	-22	-6	.	.
